DT40 TDP1 CPT – DT40-hTDP1 cell growth loss with CPT | chicken DT40 Tdp1-/-;hTDP1 cells + 20 nM CPT, ATP luminescence, 48 h | Potency, µM (series often up to 46.2 µM), for inactives: at the highest dose activity change, negative = growth inhibition, most hits filed as inhibitors | 420,000 tested, 12% active; also: potency is read from the fitted curve at half-maximal effect; % is scaled to controls: 0 for no effect and ±100 for the full control effect; nearly all actives have a fitted effect of over 55% in size
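Chicken DT40 Tdp1-/- cells stably complemented with human TDP1 were seeded at 400 cells/well in medium containing 20 nM camptothecin, exposed to pin-transferred compounds, and grown at 37 °C for at least 48 hr. Viability was read as ATP luminescence.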
IL-1B inflam inh – blocks inflammasome-driven IL-1 beta release | THP-1 LPS/ATP IL-1B secretion, AlphaLISA, 16 h; hits give low values | activity change, % at 57.5 µM | 360,000 tested, 4.7% active; in the data active = activity change below about -50%; inconclusive = mostly about -30% to -49%; also: % is scaled to controls: 0 for no effect and ±100 for the full control effect
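THP-1 cells pretreated 1 hr with compounds (up to 57.5 uM final), then stimulated with LPS (250 ng/mL final) plus ATP (1.25 mM final); secreted IL-1B measured by AlphaLISA after 16 hr, decreased signal indicating inhibition.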
HepG2 tox – counter-screen for TGF-b inhibitors: cytotoxicity in HepG2 cells; HepG2 CAGA-GFP viability, ATP luminescence, 18 h; Potency, µM (series often up to 46.1 µM), inactives show top-dose activity change, negative = cytotoxicity, actives largely listed as cytotoxic; 410,000 tested, 0.76% active; AID 588856; also: potency is read from the fitted curve at half-maximal effect
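HepG2 CAGA-GFP cells (1000/well, DMEM with 1% FBS) received compound, then TGF-beta at 500 pg/mL final, and were incubated 18 hours at 37 degrees C. Viability was read by CellTiter-Glo luminescence. Media-only wells were set as complete cell-killing and DMSO as no toxicity.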
DT40 TDP1 no CPT – qHTS for Inhibitors of human tyrosyl-DNA phosphodiesterase 1 (TDP1): qHTS in cells in absence of CPT; 420,000 tested, 15% active; AID 686978, 2013; DT40 Tdp1-/- hTDP1 cells, no CPT, ATP luminescence, 48 h; Potency, µM (titrated, usually from 46.2 µM), for inactives: at the highest dose activity change, negative = growth inhibition, usual class: inhibitors; also: potency is read from the fitted curve at half-maximal effect; % is scaled to controls: 0 for no effect and ±100 for the full control effect; nearly all actives have a fitted effect of over 55% in size
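Chicken DT40 Tdp1-/- cells stably complemented with human TDP1 were seeded at 400 cells/well with DMSO in place of 20 nM camptothecin. After compound pinning, cells grew at least 48 hr at 37 °C; viability read by CellTiter-Glo luminescence.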
TGFb SMAD3 inh – blocks TGF-b signaling. HepG2 CAGA-GFP TGF-b/SMAD3 reporter, GFP fluorescence, 18 h; TGF-beta stimulated, 500 pg/mL final. Potency, µM (highest dose often 46.1 µM), inactives show at the highest dose activity, negative = inhibition, hits mostly inhibitors. 410,000 tested, 1.2% active; also: potency is read from the fitted curve at half-maximal effect; % is scaled to controls: 0 for no effect and ±100 for the full control effect; nearly all actives have a fitted effect of over 65% in size
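Using HEPG2 CAGA-GFP reporter cells at 1000 cells/well, we pinned test compounds, stimulated with recombinant TGF-beta (500 pg/mL final) and measured total well GFP after 18 h.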
S-ASM inh – blocks human secretory acid sphingomyelinase | P17405 | placental ASM, HMU-PC fluorogenic substrate, 60 min | Potency, µM (doses to about 57.5 µM), for the others: at the highest dose activity change, negative = inhibition, most hits filed as inhibitors | 340,000 tested, 0.006% active; also: potency is read from the fitted curve at half-maximal effect
Target sequence (P17405 47-631 limits assumed): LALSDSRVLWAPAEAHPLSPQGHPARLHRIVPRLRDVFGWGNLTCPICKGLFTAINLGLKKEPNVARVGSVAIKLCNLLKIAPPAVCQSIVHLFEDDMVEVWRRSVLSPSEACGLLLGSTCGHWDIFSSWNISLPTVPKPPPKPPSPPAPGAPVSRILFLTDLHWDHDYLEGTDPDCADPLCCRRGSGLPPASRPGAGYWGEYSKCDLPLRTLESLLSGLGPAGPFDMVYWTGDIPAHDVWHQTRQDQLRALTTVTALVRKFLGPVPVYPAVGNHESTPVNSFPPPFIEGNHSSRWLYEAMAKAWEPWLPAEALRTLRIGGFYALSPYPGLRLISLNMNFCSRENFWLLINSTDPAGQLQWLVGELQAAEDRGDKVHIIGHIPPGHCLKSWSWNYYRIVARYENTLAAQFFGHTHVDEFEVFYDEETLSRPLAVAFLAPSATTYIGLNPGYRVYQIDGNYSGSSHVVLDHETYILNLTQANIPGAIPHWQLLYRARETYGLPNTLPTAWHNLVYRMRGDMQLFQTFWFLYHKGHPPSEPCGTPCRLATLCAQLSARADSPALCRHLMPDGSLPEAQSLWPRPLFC
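HMU-PC0 cleavage (9 uM final) by human placental ASM, 60 min at 37 °C following 10 min compound exposure at RT; stopped at pH 10, fluorescence Ex 386/Em 447 nm.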
Numbers without * were called inactive; i = inactive; ? = inconclusive; nt = not tested or not shown; [ ] = remark or other dose. Shown are actives, neighbours in structure and some others; about 19% of the full set was active somewhere. Unless noted, calls follow the shape of the dose curve; as a rule, active = well fitted curve in the direction sought with a large enough effect; inconclusive = small, poorly fitted or top-dose-only effect, or another doubt; inactive = no such curve, though single readings can be large; an effect the other way counts as inactive or inconclusive.

SMILES | DT40 TDP1 CPT | IL-1B inflam inh | HepG2 tox | DT40 TDP1 no CPT | TGFb SMAD3 inh | S-ASM inh
CC(C)[C@H](N)C(=O)N[C@H]1CCC2C3CC=C4C[C@@H](O)CC[C@]4(C)C3CC[C@@]21C (some centres undefined) | ? | -105.6* | 20µM* | ? | ? | nt
COc1ccccc1NC(=O)CSc1oc(-c2cccs2)nc1S(=O)(=O)c1ccc(Br)cc1 | 23.1µM* | nt | -21.9% | ? | -2.2% | nt
O=S(=O)(Nc1ccc(C(O)(C(F)(F)F)C(F)(F)F)cc1)c1ccc(Cl)c2nonc12 | 13µM* | -113.7* | 20µM* | 14.6µM* | ? | nt
COc1cc(C(=O)Nc2cccc3cccnc23)cc(OC)c1OC | ? | -19.6 | 5.4% | 25.9µM* | -0.8% | -5.6%
Cc1cc(N2CCOCC2)nc2ccc(NC(=O)CCC(=O)N3CCCC(C)C3)cc12 (centres undefined) | -4.5% | -1.5 | 1.6% | -27.9% | 2.2% | i
Cc1cc2cc(C)c3nnc(SCc4ccccn4)n3c2cc1C | 23.1µM* | -6.3 | 2.9% | ? | -8.0% | -3.1%
O=C(NCc1ccccc1)c1ccc2c(c1)N(Cc1cccc(Cl)c1)C(=O)c1ccccc1S2(=O)=O | ? | nt | -1.2% | 3.6% | 0.0% | nt
Cc1nc(C)c(-c2ccc(SCC(=O)Nc3cccc(F)c3)nn2)s1 | 16.4µM* | i | 0.0% | 23.1µM* | ? | -0.7%
COc1ccc(-c2cc(C(=O)N(C)Cc3nc4ccccc4c(=O)[nH]3)c3ccccc3n2)cc1OC | ? | -23.6 | -21.0% | 20.6µM* | 1.7% | 24.6%
CSCCCNC(=S)N1CCc2ccccc2C1 | -1.6% | -16.8 | -0.9% | 11.4% | -7.5% | 0.7%
O=C(Cc1ccc([N+](=O)[O-])cc1)OCc1ccc([N+](=O)[O-])cc1 | 9.1% | -11.0 | -14.6% | -14.6% | -0.2% | -3.0%
CCCCNS(=O)(=O)c1ccc2nc(SCC(=O)c3ccccc3OC)[nH]c2c1 | 10.3µM* | ? | -35.3% | ? | -29.5% | -7.1%
CN(C)c1ccccc1C(=O)c1ccccc1N(C)C | 4.61µM* | 24.4 | -9.1% | 4.11µM* | -2.9% | 18.7%
Cn1c(=O)c2c(nc(CN3CCN(CCO)CC3)n2Cc2ccccc2Cl)n(C)c1=O | 6.5% | -10.9 | -10.9% | -1.6% | 1.6% | -0.7%
CCN1CCN(C(=O)c2ccc3c(c2)N(Cc2ccccc2F)C(=O)c2ccccc2S3=O)CC1 (centres undefined) | -2.4% | nt | -15.0% | ? | 0.0% | nt
COc1ccc(CNC(=O)COC(=O)CNC(=O)c2sc3ccccc3c2Cl)cc1OC | -15.8% | 10.2 | -0.3% | 6.1% | 9.6% | -2.0%
Cc1ccc([N+](=O)[O-])cc1S(=O)(=O)NCCc1c(C)[nH]c2ccccc12 | 1.1% | -8.4 | -2.7% | -6.5% | -8.8% | -9.8%
CC(=O)c1ccc(N2CCN(C(=O)c3ccc(S(=O)(=O)NCc4ccco4)cc3)CC2)cc1 | 20.6µM* | -27.5 | -5.2% | 16.4µM* | -20.4% | -2.8%
NC(=O)c1ccsc1NC(=O)COC(=O)Cc1cccc2ccccc12 | 9.2µM* | 2.7 | -10.5% | 10.3µM* | -1.3% | ?
Cc1ccc([C@H]2N[C@]3(CCCN(Cc4cccn4C)C3=O)[C@H]3C(=O)N(Cc4ccccc4)C(=O)[C@@H]23)cc1 | -21.3% | 4.7 | -27.2% | ? | -29.0% | nt
CSc1ncnc2c1ncn2CCCNCCCc1ccccc1 | 5.9% | -16.5 | -15.7% | 8.4% | -5.5% | nt
CC(=O)Nc1ccc(NC(=O)CSc2nccn2Cc2ccccc2)cc1 | ? | -14.7 | 6.6% | ? | -12.4% | -0.1%
O=C(N/N=C/c1cc([N+](=O)[O-])ccc1O)c1cccc2cc[nH]c12 | 6.51µM* | 231.6 | -83.4% | 4.11µM* | 12.6µM* | -2.3%
N#C/C(=C\c1ccc(O)c(O)c1)C(=O)NCCCCc1ccccc1 | 6.68µM* | nt | nt | 8.41µM* | nt | nt
Cc1ccc2c(c1)CC(C)N2S(=O)(=O)c1nnc(NC(=O)C(C)C)s1 (centres undefined) | ? | nt | -14.7% | ? | 0.0% | nt
SMILES | DT40 TDP1 CPT | IL-1B inflam inh | HepG2 tox | DT40 TDP1 no CPT | TGFb SMAD3 inh | S-ASM inh
COc1cc(CNC(=O)Nc2nc(C(N)c3ccccc3)cs2)cc(OC)c1OC (centres undefined) | 4.0% | -20.5 | -19.3% | -19.6% | -19.3% | nt
Cc1ccc(F)c(S(=O)(=O)NC(=O)C2(C)CCN2C(=O)Cc2ccccc2Cl)c1 (centres undefined) | 2.7% | -21.7 | 6.8% | 0.6% | -27.2% | nt
CCOC(=O)c1c(NC(=O)CN2C(=O)NC(C)(c3ccc(OC(F)F)cc3)C2=O)sc(C)c1C (centres undefined) | 20.6µM* | ? | -10.1% | 16.4µM* | 0.0% | ?
Cc1nc(N)c(Cc2ccccc2F)c(N)n1 | -25.8% | -19.2 | 1.3% | -9.5% | 2.6% | -1.5%
CN(C)C(=O)CSc1nc2ccc(C(=O)c3ccccc3)cc2[nH]1 | -6.2% | -15.1 | -33.3% | ? | 1.6% | -2.9%
Cn1nc(-c2ccc(F)cc2)nc2c(=O)n(C)c(=O)nc1-2 | 0.447µM* | nt | 0.891µM* | 0.631µM* | 0.891µM* | nt
COc1ccccc1NC(=O)CSc1oc(-c2ccco2)nc1S(=O)(=O)c1ccc(C)cc1 | 23.1µM* | nt | -24.3% | ? | -4.7% | nt
COc1ccc(Cl)cc1C(=O)Nc1ccc2nc3n(c(=O)c2c1)CCCC3 | 14.6µM* | -16.2 | -3.0% | 18.4µM* | 0.2% | -3.1%
Cc1ccccc1OCC(=O)Nc1cccc(S(=O)(=O)NC2=NCCCCC2)c1 | ? | -8.1 | -13.9% | ? | -9.9% | 1.3%
CCN(CC(=O)Nc1ccc(OC)cc1)CC(=O)Nc1ccc(Br)cc1F | ? | 9.0 | 7.6% | -22.3% | 10.5% | -2.2%
CCOc1ccccc1C(=O)NC(C(=O)NCc1ccccc1OC)C(C)C (centres undefined) | ? | 12.5 | 1.9% | 16.4µM* | -14.4% | 3.9%

Screening results as filed in PubChem BioAssay.
